The structures appear in SMILES notation. Inconclusive results are not listed. Unmarked numbers belong to inactive results. Calls of active or inactive are those of the source. Calls come from the whole dose curve; as a rule, active = well fitted cell-killing curve with a large enough effect in the repeat runs; inconclusive = weak or mixed curves, or effect the other way; inactive = flat fitted curve, though single readings scatter.
% is set by controls: 0 for no effect and ±100 for the full control effect.

This assay is described as follows: qHTS RealTime-Glo MT Cell Viability Assay in HEK293 cells - 0 hour (AID 1224880). Note: top concentration of the series differs between compounds; nearly all actives have a fitted effect of over 45% in size. The following applies: RealTime-Glo luminescence; series mostly up to 76.8 µM. The source says: U.S. Tox21 Program National Center for Advancing Translational Sciences [NCATS] NIH Chemical Genomics Center [NCGC] U.S. Environmental Protection Agency [EPA] National Institutes of Environmental Health Sciences [NIEHS] National Toxicology Program [NTP] U.S. Food and Drug Administration [FDA] Tox21 Assay Overview: Measure of cell viability is critical in the cell-base assay. Analysis of cell viability is necessary for the characterization of cell responses to cytotoxic drugs and environmental stress. A RealTime-Glo MT Cell Viability Assay to monitor cell viability in real time of continues cell culture during 40 hours of compound treatment was used to screen Tox21 10K library compounds in Hek293 cells. The RealTime-Glo MT Cell Viability Assay is a nonlytic, homogeneous, bioluminescent method to measure cell viability in real time using a simple, plate-based method. The assay involves adding NanoLuc luciferase and a cell-permeant prosubstrate to cells in culture. Viable cells reduce the proprietary prosubstrate to generate a substrate for NanoLuc luciferase. This substrate diffuses from cells into the surrounding culture medium, where it is rapidly used by the NanoLuc Enzyme to produce a luminescent signal. The signal correlates with the number of viable cells, making the assay well suited for cytotoxicity studies.
Tox21 Assay Protocol Summary: The mixture of Hek293 cell suspension and reagents were dispensed at 600cells/6 ul/well in 1536-well tissue culture treated black solid bottom plates using a Multidrop dispenser. After the assay plates were incubated at a 37 C/5% CO2 incubator for 5 hours, 23 nL of compounds dissolved in DMSO, positive and negative controls was transferred to the assay plate by a pintool work station. The plates were incubated at 37 C for 40 hours. The luminescence intensity were measured at 0h, 8h, 16h, 24h, 32h and 40h time points using ViewLux plate reader during compound treatment.
As for `O=C1NC2NC(=O)NC2N1` (stereo not given), the call was inactive.

For `CCCCCCCCOC(C)=O`, the outcome was inactive. As for `OC(CCN1CCCCC1)(c1ccccc1)c1ccccc1`, the compound was classed as inactive. In the case of `O=C(O)Cc1cccc(-c2cc(CCCCCCc3ccc(O[C@H]4O[C@H](CO)[C@@H](O)[C@H](O)[C@@H]4O)c(-c4cccc(CC(=O)O)c4)c3)ccc2O[C@H]2O[C@H](CO)[C@@H](O)[C@H](O)[C@@H]2O)c1`, the activity change, negative = cytotoxicity was 3.85% [at 0.29 µM]. In the case of `O=C(CN1CCN(Cc2ccc3c(c2)OCO3)CC1)N1c2ccccc2Sc2ccccc21`, the outcome was inactive. For the compound `C[C@H](CCC(=O)NCC(=O)O)[C@H]1CC[C@H]2[C@@H]3[C@H](O)C[C@@H]4C[C@H](O)CC[C@]4(C)[C@H]3C[C@H](O)[C@]12C`, the compound was classed as inactive. Consider `COC(OC)C(C)c1ccccc1` (stereo not given), for which the compound was called inactive. As to `CC(C)COC(=O)CC(C(=O)OCC(C)C)S(=O)(=O)O` (stereo not given), the outcome was inactive.

As to `CO/N=C(/C(=O)N[C@@H]1C(=O)N2C(C(=O)O)=C(Cn3nnc(C)n3)CS[C@H]12)c1csc(N)n1`, the outcome was inactive. As for `Cc1ccc2c(c1)c1c3n2CCNC3CCC1` (stereo not given), the compound was classed as inactive. As for `CC(=O)N1CCN(c2ccc(O)cc2)CC1`, the result was inactive. Regarding `CC(=O)Nc1ncc([N+](=O)[O-])s1`, the result was inactive. As to `NC(Cc1c[nH]c2ccccc12)C(=O)O` (stereo not given), the outcome was inactive. The same measure, in the same setting: as for `O=P(O)(O)OCC(O)CO` (stereo not given), the entry is “inactive”; as for `CNC(=O)C(c1ccccc1)c1ccccc1`, “inactive”. The same measure, in the same setting: with `CN=C(NC#N)NCCSCc1csc(N=C(N)N)n1` the entry was “inactive”; with `CC(=O)c1ccc2c(c1)CCCC2`, “inactive”. Turning to `Nc1cc(C(=O)O)ccc1Cl`, the compound was classed as inactive. Turning to `NC(=O)NNC(N)=O`, the result was inactive.

In the case of `C[C@H](CCC(=O)O)[C@H]1CC[C@H]2[C@@H]3[C@H](O)C[C@@H]4C[C@H](O)CC[C@]4(C)[C@H]3C[C@H](O)[C@]12C`, the outcome was inactive. Consider `C[N+](C)(C)CC(O)CCl` (stereo not given), for which the compound was classed as inactive. In the case of `O=C(O)c1c(Cl)ccc(Cl)c1Cl`, the compound was classed as inactive. For the compound `C=CCCCCCCCCCCC`, the activity change, negative = cytotoxicity was 4.11% [at 6.97 µM].

`COc1ccc(/C=N/NC(=O)c2ccncc2)cc1OC`: the compound was classed as inactive.

In the case of `CCCOC(=O)CCCCC(=O)OCCC`, the outcome was inactive.

Turning to `COC(/C=C(\C)CCC=C(C)C)OC`, the result was inactive. As to `COc1cc2c3cc1Oc1cc(ccc1O)C[C@@H]1c4c(cc(OC)c(O)c4Oc4ccc(cc4)C[C@@H]3N(C)CC2)CC[N+]1(C)C`, the result was inactive.

For the compound `C1CCN2C[C@@H]3C[C@@H](CN4CCCC[C@@H]34)[C@H]2C1`, the call was inactive.

`CC(=O)OC(C(=O)c1ccccc1)c1ccccc1` (stereo not given): the compound was classed as inactive.

With `C=CCOCC(CO)(COCC=C)COCC=C`, the call was inactive. As for `CC(C)=CC(C)(C)C`, the compound was called inactive.

Take `Cc1nc(C)nc(N2C[C@@H](C)N(c3ccnc([C@@H](C)O)n3)[C@@H](C)C2)n1`: the result was inactive.

For the compound `CCOc1ccc(NC(=O)OC(C)C)cc1OCC`, the result was inactive. `COCCOCCOCCOC`: the compound was called inactive. Regarding `CCCCCN(CCCOC)C(=O)C(CCC(=O)O)NC(=O)c1ccc(Cl)c(Cl)c1` (stereo not given), the compound was classed as inactive. For the compound `CC(=O)c1ccc(OCC(=O)N2CCCCC2)cc1`, the result was inactive. Take `CCOC(=O)CCCCCCCCC(=O)OCC`: the compound was classed as inactive. With `O=C1CC[C@H](C(=O)N2CCCCC2)N1`, the call was inactive.

Consider `C=COCCOCCOC=C`, for which the call was inactive. For the compound `Cc1c(C(C)C)c(=O)n(-c2ccccc2)n1C`, the outcome was inactive.

The values are drawn from PubChem BioAssay (Tox21).
